In PubChem BioAssay (NCI) one finds growth data, which are given here for 12 compounds.

Compounds without any hit were thinned out: in the full panel of roughly 83,000, 20% have a hit.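 Negative percent growth values reflect cell death: -40 means 40% of the cells present at the start died, and -100 means all died.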 Unmarked numbers belong to inactive results. The source made the active and inactive calls. The calls were made as follows: active = growth percent below 10; inactive = the rest.

Some test systems named below: SR leukemia; RPMI-8226 leukemia; OVCAR-8 ovarian; OVCAR-5 ovarian; OVCAR-4 ovarian; SK-OV-3 ovarian; IGROV1 ovarian; OVCAR-3 ovarian; HS 578T breast; NCI/ADR-RES ovarian.
Holding throughout (test): NCI-60 one-dose screen, 48 h (100 = growth as untreated, 0 = no growth, -100 = all killed)
Common to all, as to conditions: 10 µM unless noted

As for `CC(=O)c1sc2sc(C(C)=O)c(C)c2c1C`, the growth is 75.6% with SR leukemia; 66.7% with RPMI-8226 leukemia; 84% in the assay on OVCAR-8 ovarian; 93.2% with OVCAR-5 ovarian; 108% in the assay with OVCAR-4 ovarian; 81.2% in the assay with SK-OV-3 ovarian. Further, the growth in the assay on IGROV1 ovarian was 101%; with OVCAR-3 ovarian, 110%; in the assay on HS 578T breast it was 92%; with NCI/ADR-RES ovarian, 95.6%.
For the compound `COc1cc(/C=C/C(=O)c2ccc(-n3cc(CN4CCN(c5cc6c(cc5F)c(=O)c(C(=O)O)cn6C5CC5)CC4)nn3)cc2)ccc1O`, the growth in the assay on SR leukemia was 14.1%; in the assay on RPMI-8226 leukemia, -14.6% (active); in the assay on OVCAR-8 ovarian, 42.7%; in the assay with OVCAR-5 ovarian, 84.7%; with OVCAR-4 ovarian, 62.9%; with SK-OV-3 ovarian it was 72.3%. In addition, the growth in the assay with IGROV1 ovarian was 51.8%; in the assay with OVCAR-3 ovarian, 57.3%; in the assay with HS 578T breast it was 73.7%; in the assay on NCI/ADR-RES ovarian, 94.2%.
In the case of `CC1=C2[C@@H](CC1)[C@]1(C)O[C@@](c3ccccc3)(C[C@H]1OC(=O)CO)[C@H]2OC(=O)/C=C/c1ccccc1`, the growth with SR leukemia is 68.8%; in the assay with RPMI-8226 leukemia, 77.7%; in the assay on OVCAR-8 ovarian, 10.3%; in the assay on OVCAR-5 ovarian it was 108%; with OVCAR-4 ovarian it was 5.56% (active); in the assay on SK-OV-3 ovarian, 119%. Further, the growth in the assay with IGROV1 ovarian was 108%; in the assay on OVCAR-3 ovarian, 97.6%; with HS 578T breast, -10.2% (active); in the assay on NCI/ADR-RES ovarian it was 2.86% (active).
In the case of `O=C(CSc1nc(-c2ccccc2)cc(=O)[nH]1)Nc1nc(-c2ccccc2)cs1`, the growth is 45.1% in the assay on SR leukemia; 96.1% in the assay with RPMI-8226 leukemia; 97% with OVCAR-8 ovarian; 95.9% in the assay on OVCAR-5 ovarian; 96.1% with OVCAR-4 ovarian; 84.1% in the assay with SK-OV-3 ovarian. Moreover, the growth with IGROV1 ovarian is 57.8%; in the assay with OVCAR-3 ovarian, 101%; with HS 578T breast, 90%; with NCI/ADR-RES ovarian it was 93.2%.
As to `CN(C)CCN1C(=O)c2cccc3c(/C=C/CN4C(=O)c5cccc6cccc(c56)C4=O)ccc(c23)C1=O`, the growth in the assay with SR leukemia is -16.4% (active); in the assay on RPMI-8226 leukemia, -31.4% (active); in the assay with OVCAR-8 ovarian, -43.5% (active); with OVCAR-5 ovarian, -69% (active); in the assay with OVCAR-4 ovarian it was -5.6% (active); in the assay with SK-OV-3 ovarian, 109%. Besides, the growth in the assay with IGROV1 ovarian was 89.4%; with OVCAR-3 ovarian it was 114%; in the assay with HS 578T breast, 82.6%; with NCI/ADR-RES ovarian, 24%.
Consider `O=C1/C(=C/c2ccc(O)c(O)c2)COc2ccc(-c3ccccc3)cc21`, for which the growth in the assay on SR leukemia was -20% (active); in the assay with RPMI-8226 leukemia, -13.1% (active); in the assay with OVCAR-8 ovarian it was 26.5%; in the assay with OVCAR-5 ovarian it was 50.6%; in the assay with OVCAR-4 ovarian, 26.6%; in the assay with SK-OV-3 ovarian, 81.1%. Also, the growth in the assay with IGROV1 ovarian is -13.1% (active); in the assay on OVCAR-3 ovarian, 20.2%; in the assay on HS 578T breast, 15%; in the assay on NCI/ADR-RES ovarian, 19.2%.
`Fc1cc(Nc2ccc3c(OCCCN4CCOCC4)cccc3n2)ccc1Cl`: the growth in the assay on SR leukemia was 10.7%; in the assay with RPMI-8226 leukemia it was 4.49% (active); in the assay with OVCAR-8 ovarian, 73.5%; with OVCAR-5 ovarian, 33.5%; in the assay with OVCAR-4 ovarian it was 53.1%; in the assay with SK-OV-3 ovarian, 67.7%. The growth is 36.2% in the assay with IGROV1 ovarian, 65.1% in the assay with OVCAR-3 ovarian, 40.1% in the assay on HS 578T breast and 48.5% with NCI/ADR-RES ovarian.
Take `S=c1nc2oc(-c3ccccc3)c(-c3ccccc3)c2c(/N=C\c2ccco2)[nH]1`: the growth in the assay on SR leukemia was 86.3%; with RPMI-8226 leukemia it was 97.6%; in the assay with OVCAR-8 ovarian, 97.4%; with OVCAR-5 ovarian, 87.7%; in the assay on OVCAR-4 ovarian, 93.6%; in the assay with SK-OV-3 ovarian it was 109%. For the same compound, the growth in the assay on IGROV1 ovarian was 101%; in the assay with OVCAR-3 ovarian it was 98.4%; in the assay on HS 578T breast, 81.9%; in the assay on NCI/ADR-RES ovarian, 100%.
For `O=[N+]([O-])c1ccc(-c2cn3nc(-c4c[nH]c5ccccc45)sc3n2)cc1`, the growth was 92.2% in the assay with SR leukemia; 93.1% in the assay with RPMI-8226 leukemia; 104% in the assay on OVCAR-8 ovarian; 96.9% in the assay with OVCAR-5 ovarian; 88% in the assay with OVCAR-4 ovarian; 88.3% in the assay with SK-OV-3 ovarian. Besides, the growth was 89% in the assay on IGROV1 ovarian, 109% in the assay with OVCAR-3 ovarian, 99.9% in the assay on HS 578T breast and 99.3% in the assay with NCI/ADR-RES ovarian.
With `COc1ccc2[nH]cc(-c3nc(-c4c[nH]c5c(Cl)nccc45)cs3)c2c1`, the growth with SR leukemia was 18.1%; in the assay on RPMI-8226 leukemia, 43.5%; with OVCAR-8 ovarian, 28.9%; in the assay on OVCAR-5 ovarian it was 99.9%; in the assay on OVCAR-4 ovarian it was 68.6%; in the assay on SK-OV-3 ovarian, 46.9%. Moreover, the growth is 54.7% with IGROV1 ovarian, 75.9% with OVCAR-3 ovarian, 38.7% in the assay with HS 578T breast and 20.7% in the assay with NCI/ADR-RES ovarian.
With `N#CC1=C(N)Oc2ccc3ccccc3c2C1c1ccc([N+](=O)[O-])cc1` (stereo not given), the growth in the assay on SR leukemia was 77.3%; in the assay with RPMI-8226 leukemia, 83%; with OVCAR-8 ovarian it was 85.7%; with OVCAR-5 ovarian it was 108%; with OVCAR-4 ovarian, 69.3%; in the assay with SK-OV-3 ovarian it was 83.4%. Besides, the growth is 50.6% in the assay on IGROV1 ovarian, 79.4% in the assay with OVCAR-3 ovarian, 90.2% with HS 578T breast and 94.6% in the assay with NCI/ADR-RES ovarian.
For `CN(C)c1ccc(/C=C(\C#N)c2cc3ccccc3[nH]2)cc1`, the growth in the assay on SR leukemia is 20%; with RPMI-8226 leukemia, 6.48% (active); in the assay with OVCAR-8 ovarian, 26%; in the assay on OVCAR-5 ovarian, 44.9%; with OVCAR-4 ovarian, 55.7%; with SK-OV-3 ovarian it was 26.5%. The growth was 50% in the assay with IGROV1 ovarian, 8.37% (active) in the assay with OVCAR-3 ovarian, 1.2% (active) with HS 578T breast and 10.8% with NCI/ADR-RES ovarian.
